APOBEC3G inh = inhibitors of human APOBEC3G DNA deaminase; 0.28% of 330,000 active; AID 493012; Q9HC16; recombinant A3G, ssDNA deamination FAM/TAMRA fluorescence; inhibition, % at 20 µM;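 active = inhibition of at least 40% at 20 µM, with no more than 30% in the related APOBEC3A deaminase screen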;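 also: plate controls were DMSO wells with A3G for no effect and wells lacking A3G enzyme for full effect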
Target sequence (Q9HC16 whole entry, looked up): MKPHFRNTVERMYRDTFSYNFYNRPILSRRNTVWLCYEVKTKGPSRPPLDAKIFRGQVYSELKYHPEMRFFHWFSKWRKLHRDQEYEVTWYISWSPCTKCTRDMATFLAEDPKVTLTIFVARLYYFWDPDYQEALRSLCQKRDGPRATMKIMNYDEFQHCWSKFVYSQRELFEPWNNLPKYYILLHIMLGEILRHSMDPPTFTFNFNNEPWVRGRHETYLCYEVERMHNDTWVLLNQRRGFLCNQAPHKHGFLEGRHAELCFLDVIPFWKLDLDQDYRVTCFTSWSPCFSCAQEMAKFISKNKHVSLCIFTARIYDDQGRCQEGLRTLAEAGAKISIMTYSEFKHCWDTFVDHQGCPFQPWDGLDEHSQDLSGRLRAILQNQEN
aDG glyco up = increases alpha dystroglycan glycosylation. activation, % at 10 µM. Pro5-aDG cells, alpha-DG glycosylation AlphaScreen (IIH6); 0% Pro5, 100% B10-LARGE cell signal. AID 624168. 0.22% of 360,000 active;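 active = activation of at least 8% versus controls, or a plate z-score of at least 8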;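 also: Pro5 are CHO cells carrying HIG-tagged alpha-DG that lacks glycosylation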
APOBEC3A inh = human APOBEC3A DNA deaminase inhibition; inhibition, % at 20 µM; recombinant A3A, FAM/TAMRA ssDNA deamination fluorescence; 0.41% of 330,000 active; P31941; AID 493011;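 active = at least 40% inhibition at 20 µM here, with at most 30% in a related deaminase screen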;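 also: plate controls were A3A with DMSO for no effect and wells lacking A3A enzyme for full effect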
PHOSPHO1 inh = blocks human PHOSPHO1 phosphatase activity; inhibition, % at 13.3 µM; recombinant PHOSPHO1, absorbance phosphatase assay; 1.1% of 290,000 active; Q8TCT1; AID 1565; in the data active = inhibition above about 60%
rCAG RNA binder = binds r(CAG) RNA repeats; 1.3% of 370,000 active; AID 651821; r(CAG) RNA repeat, TO-PRO-1 dye displacement fluorescence; inhibition, % at 3 µM;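 active = inhibition above the plate cutoff, the mean of all test compounds on that plate plus 3 SD, cut at about 35% in these data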;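 also: 0% = DMSO alone and 100% = 100 µM mitoxantrone as full dye displacement; higher means more dye released from RNA so lower well fluorescence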
ALR H2O2 inh = blocks human ALR sulfhydryl oxidase activity; 3.8% of 290,000 active; P55789; inhibition, % (concentration not given with the values); purified ALR, DTT oxidation, H2O2 HRP-luminol luminescence;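 active = mean replicate inhibition above about 79%, with every replicate also reaching it, limit read from the data; inconclusive = only one of the two criteria met; inactive = mean below limit and not every replicate reaching it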
Target sequence (P55789 whole entry, looked up): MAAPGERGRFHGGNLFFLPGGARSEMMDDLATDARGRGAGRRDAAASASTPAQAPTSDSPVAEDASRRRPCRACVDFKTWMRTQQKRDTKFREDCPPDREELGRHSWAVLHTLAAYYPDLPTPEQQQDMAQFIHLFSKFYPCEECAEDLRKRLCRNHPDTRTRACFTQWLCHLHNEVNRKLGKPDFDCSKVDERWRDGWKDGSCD
An asterisk follows results filed as active; u = inconclusive; x = no result given. Hits are enriched below; roughly 5.4% of the tested compounds scored in any of these assays.

SMILES	APOBEC3G inh	aDG glyco up	APOBEC3A inh	PHOSPHO1 inh	rCAG RNA binder	ALR H2O2 inh
Cc1ccc(N2CCN(S(=O)(=O)N3CCCCC3)CC2)cc1Cl	-3	0	1	-11	-4	-2
O=C(NCC(c1cccs1)N1CCOCC1)c1ccc(Cl)c([N+](=O)[O-])c1 (configuration not stated)	-1	0	3	-2	-4	-1
COc1ccc(NC(=O)CSc2nnc(CCC(=O)O)c(=O)n2N)cc1	1	0	5	32	2	98*
O=[N+]([O-])C(=C1Nc2ccccc2N1)/C(Cl)=C(/Cl)Br	12	0	-1	-5	3	89*
CCOC(=O)Cc1csc(NC(=O)c2cccnc2)n1	0	0	3	13	1	-2
CCCC(C)NC(=O)CSc1nnc(-c2c[nH]c3ccccc23)o1 (configuration not stated)	-7	0	1	73*	1	-3
C[C@H](O)[C@@H]1CN2CCc3ccc(-c4ccc5c(c4)OCO5)cc3[C@@H]2C[C@@H]1N(C)C(=O)NC1CCCCC1	x	x	x	x	5	x
O=C(NCCCN1CCOCC1)c1cc2c(s1)CSC2	-2	0	2	27	8	99*
Cc1ccc(C23CC4CC(CC(CN)(C4)C2)C3)cc1	x	9.5*	x	60*	12	x
CCS(=O)CCSc1nc2ccccc2s1 (configuration not stated)	-2	0	1	34	1	99*
NS(=O)(=O)c1ccc(N/N=C/c2ccccc2C(=O)O)c([N+](=O)[O-])c1	4	0	7	28	5	-18
COc1ccc(CCNC(=O)c2ccc3c(c2)NC(=O)C(CSCc2cc(C)ccc2C)N3)cc1OC (configuration not stated)	35	x	-29	-132	x	99*
CC(NS(C)(=O)=O)C(c1cccs1)N1CCN(c2ccc(F)cc2)CC1 (configuration not stated)	-4	0	-1	0	-3	98*
CCn1c(CSc2nc3ccccc3s2)nnc1SCC(=O)c1ccc(O)cc1O	-6	-1	-2	83*	5	-6
Nc1[nH]c(C(=O)c2ccccc2)c(-c2cccc(C(F)(F)F)c2)c1C(=O)c1c[nH]c2ccccc12	x	x	x	x	9	x
O=C(NCc1cccc2ccccc12)C1CCCN(c2nc3ccccc3o2)C1 (configuration not stated)	x	x	x	x	3	x
COc1ccc2c(c1OC)C(=O)OC2Nc1nc(-c2ccc(-c3ccccc3)cc2)cs1 (configuration not stated)	-3	0	3	14	11	96*
O=C1CCCN1CCCNC(=S)Nc1ccccc1	-4	0	-2	33	1	1
Cc1ccc(/C=c2/sc3nnc(-c4ccccc4Cl)n3c2=O)o1	5	0	11	92*	20	-1
CCOc1ccccc1NC(=O)c1c(NC(=O)CCC(=O)O)sc2c1CCCCC2	-6	0	-6	-147	27	x
COc1ccc(CCNC(=O)C2COc3ccccc3O2)cc1OC (configuration not stated)	x	0	x	x	-3	x
Cc1ccc(NC2CCCN(C(=O)c3cccc(-c4ncc[nH]4)c3)C2)cc1C (configuration not stated)	13	0	17	17	1	97*
Cc1ccc(NC(=O)CCN2C(=O)c3cccc([N+](=O)[O-])c3C2=O)c(Br)c1	-4	0	-6	39	-2	-13
CN(C)c1ccc(/C=C2\SC(=O)N(CCc3nnc(N)s3)C2=O)cc1	11	0	14	30	-1	97*
CC1=C/C(=N\OS(=O)(=O)c2ccccc2)C(C(C)C)=CC1=O	x	0	x	4	x	98*
SMILES	APOBEC3G inh	aDG glyco up	APOBEC3A inh	PHOSPHO1 inh	rCAG RNA binder	ALR H2O2 inh
CCN(CCNS(=O)(=O)c1ccc2[nH]c(=O)sc2c1)c1ccccc1	-6	0	-3	18	28	98*
Cc1c(NC(=O)c2ccc(N3CCCC3)c([N+](=O)[O-])c2)cccc1-c1nc2ccccc2s1	2	1	4	10	2	x
COC(=O)C1=C(C)N(Cc2cccc(C(F)(F)F)c2)C(=NCc2ccc3c(c2)OCO3)NC1c1ccccc1C(F)(F)F (configuration not stated)	x	x	x	x	4	x
CC(=O)Nc1cccc(C(=O)/C=C/c2cccs2)c1	x	0	x	9	3	97*
S=C(NCCCN1CCOCC1)Nc1ccc(-c2nc3ccccc3[nH]2)cc1	-1	0	-3	-51	0	98*
Oc1[nH]c2ccccc2c1N=Nc1ccccc1Cl	x	0	x	x	6	x
CCN(CCNC(=O)[C@H]1C=C(OC)C(=O)C[C@H](c2ccccc2)[C@H]1C)C(C)=O	x	x	x	x	3	x
Cc1ccn(Cc2n[nH]c(=S)n2Cc2ccccc2)n1	24	0	-7	78*	1	91*
COc1ccc(CNC(=O)C2CCN(S(=O)(=O)c3ccc(N4CCCC4=O)cc3)CC2)cc1	x	0	x	x	0	x
O=C(Nc1ccc(C(=O)O)cc1)/C(=C\C=C\c1ccccc1)NC(=O)c1ccccc1Cl	1	0	2	4	37*	x
Cc1cc(C(=O)CCl)c(C)n1Cc1ccco1	-5	1	5	20	0	97*
O=C(CCC1CCN(Cc2nccs2)CC1)Nc1ccccc1	x	0	x	x	4	x
CN(c1cccnc1)c1ccc(NC(=O)Cc2c[nH]c3ccccc23)cc1-c1ccc(F)c(F)c1	x	x	x	x	16	x
COc1ccc(S(=O)(=O)N2CCN(c3ccccc3OC)CC2)cc1OC	0	0	2	-16	-4	47
Cc1ccc(C(=O)NC(=S)NNC(=O)c2ccccc2[N+](=O)[O-])cc1	18	0	-6	7	7	99*
Cc1cccc(NCc2ccc(N(C)C)cc2)n1	-5	0	-4	4	-5	82*
CC(=O)Nc1ccc(NC(=S)NC(=O)/C=C/c2ccco2)cc1	1	0	1	8	22	0
S=c1[nH]nc(-c2ccc3ccccc3n2)o1	6	0	-2	89*	2	91*
Cc1ccc(NC(=O)c2cc(NC(=O)C3CC=CCC3C(=O)O)ccc2N2CCOCC2)cc1Cl (configuration not stated)	-5	0	-1	5	35*	43
COCC(=O)N(Cc1cc2cc(C)ccc2[nH]c1=O)c1ccc(C)c(C)c1	-7	0	-6	29	-6	-13
COc1ccccc1-n1c(Cc2cccc3ccccc23)nnc1SCC(=O)O	x	x	x	x	15	x
N#C/C(=C(/O)CN1CCOCC1)c1nc(-c2ccccc2)cs1	-4	0	-5	9	24	36
O=C(Nc1cccnc1)C1CCCN(c2ncnc3c2nc2n3CCCCC2)C1 (configuration not stated)	3	0	-2	55	-7	-4
COC(=O)[C@]12CCCCC=C1N(Cc1ccc3c(c1)OCO3)C(=O)[C@H](CC(=O)NCC1CCCCC1)C2	x	0	x	x	1	x

Screening results as filed in PubChem BioAssay.
